Bioassay records (PubChem BioAssay)
C diff HTS: inhibitors of Clostridium difficile growth | growth activity, negative = inhibition, % at 16 µg/mL (by protocol) | 86,000 compounds, 0.25% hits | Clostridium difficile clinical isolate growth, OD600, 24 h; active compounds read low;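 active means mean growth activity at or below -80% and every replicate also at or below -80%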;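 further: 0% = DMSO wells and -100% = levofloxacin 16 µg/mL wells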
* = called active by the depositor; ! = not active in a repeat. Many of the other results were omitted from the sample, so hits are more common in it than they were.

SMILES	C diff HTS
COc1ccccc1-c1ccc([C@@H]2[C@@H](C#N)N(C(=O)C3CC3)[C@H]2CO)cc1	9.3
COc1ccc(-c2ccc(C3[C@@H]4CN(Cc5cccc(OC)c5)C[C@H]3N4)cc2)cc1 (stereo not given in full)	-81.0*!
COc1ccc(CN(C)C[C@@H]2Oc3c(NC(=O)Nc4ccc(C(F)(F)F)cc4)cccc3C(=O)N([C@@H](C)CO)C[C@H]2C)cc1	14.9
C[C@@H]1CN([C@@H](C)CO)C(=O)c2cccc(NC(=O)Nc3ccccc3)c2O[C@@H]1CN(C)Cc1ccc(-c2ccccc2)cc1	-101.8*
C[C@@H]1CN([C@@H](C)CO)S(=O)(=O)c2ccc(C3=CCCC3)cc2O[C@@H]1CN(C)Cc1cccnc1	-3.5
COCC(=O)N1C[C@@H]2[C@H](c3ccccc31)[C@H](CO)N2Cc1ccc(OC)cc1	4.3
CN(C)CC#Cc1ccc([C@H]2[C@H]3CN(C(=O)c4ccc5c(c4)OCO5)CCCCN3[C@H]2CO)cc1	5.9
CO[C@@H]1CN(C)C(=O)c2cc(NC(=O)Nc3ccc(Cl)cc3)ccc2OC[C@H](C)NC[C@@H]1C	-3.5
O=C(Nc1ccc(C(F)(F)F)cc1)N[C@H]1CC[C@H](CCNC(=O)c2ccccc2F)O[C@@H]1CO	7.1
C[C@H]1CN([C@@H](C)CO)C(=O)c2cccc(NC(=O)Nc3ccc(F)cc3)c2O[C@@H]1CN(C)Cc1ccc(-c2ccccc2)cc1	-3.5
COc1cccc(-c2ccc(C3[C@@H]4CN(Cc5ccccn5)C[C@H]3N4)cc2)c1 (stereo not given in full)	13.1
COc1ccc(-c2ccc3c(c2)[C@@H]2[C@@H](CCN2Cc2ccccc2F)[C@H](CO)N3)cc1	18.0
COc1ccccc1NC(=O)C[C@H]1CC[C@H]2[C@@H](COc3ccc(NC(C)=O)cc3C(=O)N2C)O1	-3.4
CNC[C@H]1Oc2ncc(C#CC3CCCCC3)cc2C(=O)N([C@@H](C)CO)C[C@H]1C	6.1
COc1ccccc1C#Cc1ccc2c(c1)[C@H]1[C@H](CCN1C(=O)c1ccccc1)[C@H](CO)N2	2.0
COc1ccc(NC(=O)N(C)C[C@H]2OCCCC[C@H](C)Oc3ccc(NS(=O)(=O)c4cccs4)cc3C(=O)N([C@@H](C)CO)C[C@H]2C)cc1	-4.9
Cc1cccc(S(=O)(=O)N2C[C@@H]3N[C@H](C2)C3c2ccc(-c3cccnc3)cc2)c1 (stereo not given in full)	-15.3
COc1ccccc1CN1C[C@@H]2N[C@H](C1)C2c1ccc(/C=C/c2ccccc2)cc1 (stereo not given in full)	-90.2*
COc1ccc(NC(=O)Nc2ccc3c(c2)CC(=O)N([C@@H](C)CO)C[C@H](C)[C@H](CN(C)C(=O)NC(C)C)O3)cc1	-0.8
O=C(C[C@H]1CC[C@@H]2[C@H](COC[C@H](O)CN2C(=O)Nc2ccc(F)cc2)O1)NCC1CC1	33.3
CN(C)CC(=O)N[C@H]1CC[C@H](CCNC(=O)Nc2ccc(C(F)(F)F)cc2)O[C@H]1CO	-94.2*
N#Cc1ccc(-c2ccc([C@@H]3[C@@H]4CN(C(=O)Nc5ccc6c(c5)OCO6)C[C@H]3N4)cc2)cc1	22.1
COc1ccccc1CN1C[C@@H]2N[C@H](C1)C2c1ccc(-c2ccccc2)cc1 (stereo not given in full)	31.5
Cc1ccc(S(=O)(=O)Nc2cccc3c2O[C@H](CN(C)S(C)(=O)=O)[C@H](C)CN([C@H](C)CO)C3=O)cc1	-1.1
O=C(NC[C@@H]1N[C@@H](CO)[C@H]1c1ccc(C2=CCCCC2)cc1)c1cccc(F)c1	-81.0*
SMILES	C diff HTS
COCC(=O)Nc1ccc2c(c1)C(=O)N(C)C[C@H](OC)[C@H](C)CN(C(=O)c1cnccn1)[C@@H](C)CO2	-4.1
CO[C@H]1CN(C)C(=O)c2cc(NC(=O)Nc3ccc(Cl)cc3)ccc2OC[C@@H](C)NC[C@@H]1C	-0.2
C/C=C/c1ccc([C@H]2[C@@H](CO)N(C(=O)C3CCCCC3)C23CN(C(=O)NC(C)C)C3)cc1	-5.5
CN1c2ccc(Br)cc2[C@H]2[C@H](CCN2C(=O)Nc2cccc(F)c2)[C@H]1CO	30.8
CC(=O)N1[C@@H](CO)[C@@H](c2ccccc2)C12CN(C(=O)c1ccccn1)C2	0.0
O=C(NCC[C@H]1CC[C@H](NC(=O)C2CC2)[C@@H](CO)O1)Nc1ccc(Cl)cc1	-0.8
Fc1cccc(CN2[C@@H]3CNC[C@H]2C3c2ccc(-c3ccccc3)cc2)c1 (stereo not given in full)	39.6
CN(C)CC(=O)N[C@H]1CC[C@H](CCNC(=O)Nc2ccc(Cl)cc2)O[C@H]1CO	1.5
CC=Cc1ccc2n(c1=O)C[C@H]1[C@H](CO)[C@@H](C(=O)NCC)[C@@H]2N1C(C)=O (mixture of isomers)	4.5
COc1ccc(C(=O)Nc2ccc3c(c2)OC[C@H](C)NC[C@H](C)[C@@H](OC)CN(C)C3=O)cc1	-6.7
CCC(=O)N1CC2(C1)CN(CC1CCOCC1)[C@H](CO)c1c2c2ccc(OC)cc2n1C	6.1
COc1cccc(-c2ccc3c(c2)[C@H]2[C@H](CCN2C(=O)c2ccccc2F)[C@H](CO)N3C)c1	-0.1
O=C(CC1CC1)N1[C@H](CO)[C@@H](c2ccccc2)C12CN(Cc1ccncc1)C2	-3.5
O=C(NCC[C@H]1CC[C@H](NC(=O)C2CC2)[C@H](CO)O1)Nc1ccc(Cl)cc1	2.3
CN1c2ccc(Br)cc2[C@@H]2[C@@H](CCN2C(=O)Nc2ccc(F)cc2)[C@H]1CO	-98.3*
COc1ccc(CN(C)C[C@H]2OCCCC[C@@H](C)Oc3ccc(NC(=O)Nc4ccc(C(F)(F)F)cc4)cc3C(=O)N([C@@H](C)CO)C[C@@H]2C)cc1	-101.0*
COc1cccc(CN2C[C@@H]3N[C@H](C2)C3c2ccc(-c3ccccc3F)cc2)c1 (stereo not given in full)	-93.8*
O=C(C[C@H]1CC[C@H]2[C@@H](COC[C@@H](O)CN2C(=O)Nc2ccc(C(F)(F)F)cc2)O1)NCC1CCCCC1	-100.8*!
COCC#Cc1ccc([C@@H]2[C@@H](CO)N3CCCCN(Cc4ccccc4F)C[C@H]23)cc1	0.0
CO[C@H]1CN(C)C(=O)c2cc(NC(=O)Nc3ccccc3)ccc2OC[C@H](C)NC[C@H]1C	-2.7
CC(C)(O)C#Cc1ccc([C@H]2[C@H]3CN(Cc4ccccc4F)CCCCN3[C@H]2CO)cc1	4.2
O=C(c1ccccc1)N1CC[C@@H]2[C@@H](CO)Nc3ccc(C#Cc4ccccc4F)cc3[C@@H]21	90.8
COc1ccc(S(=O)(=O)Nc2ccc3c(c2)CC(=O)N([C@@H](C)CO)C[C@@H](C)[C@H](CN(C)Cc2ccc(C(=O)O)cc2)O3)cc1	2.6
Fc1cccc(CN2C[C@@H]3N[C@H](C2)C3c2ccc(/C=C/c3ccccc3)cc2)c1 (stereo not given in full)	-99.8*!
N#Cc1ccc(-c2ccc(C3[C@@H]4CN(C(=O)C5CC5)C[C@H]3N4)cc2)cc1 (stereo not given in full)	-11.2
SMILES	C diff HTS
CC=Cc1ccc2n(c1=O)C[C@@H]1[C@@H](CO)[C@H](C(=O)N(C)C)N(C(=O)CC3CC3)[C@H]21 (mixture of isomers)	-3.4
COc1ccc(-c2ccc3c(c2)[C@H]2[C@H](CCN2S(=O)(=O)c2ccccc2C)[C@H](CO)N3)cc1	-4.7
C[C@@H]1CN([C@H](C)CO)S(=O)(=O)c2ccc(/C=C/c3ccccc3)cc2O[C@H]1CN(C)Cc1ccc(C(=O)O)cc1	-98.1*
C[C@H]1CN([C@@H](C)CO)C(=O)c2cccc(NC(=O)Nc3ccc(C(F)(F)F)cc3)c2O[C@H]1CN(C)Cc1ccc(Oc2ccccc2)cc1	80.6
CCCNC(=O)C[C@H]1CC[C@@H]2[C@@H](COc3ccc(NC(=O)c4cscn4)cc3C(=O)N2C)O1	3.2
Cc1ccc(S(=O)(=O)Nc2ccc3c(c2)C(=O)N([C@@H](C)CO)C[C@@H](C)[C@H](CN(C)C(=O)NC2CCCCC2)OCCCC[C@H](C)O3)cc1	-2.9
O=C(C[C@H]1CC[C@@H]2[C@H](COC[C@H](O)CN2C(=O)Nc2ccc(C(F)(F)F)cc2)O1)NCC1CCCCC1	-102.0*!
C(=C\c1ccc(C2[C@@H]3CN(Cc4ccccn4)C[C@H]2N3)cc1)/c1ccccc1 (stereo not given in full)	-12.2
